# Among all 350,000 compounds or so, about 5,500 (1.6%) were called active.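 Rule for the calls: active = significant combined selectivity score with lowered wild-type GFP, culture density cut under 30%, mutant RFP and density less affected; inactive = any of these conditions unmet.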 What follows is part of a selection rich in actives, with near analogues and random picks from the rest.
# Assay: reduced GFP signal of wild-type E. coli, primary screen, bacterial rRNA inhibitor project, GFP/RFP fluorescence, OD600, single point (AID 720706)
# Conditions: E. coli WT GFP vs humanized-ribosome RFP mutants, 24 h; GFP signal change (wild-type ribosome): stronger effect = lower value, DMSO median 0, no signal -100; OD600 change: measured here: OD600 growth, DMSO median 0, no signal -100; RFP signal change: measured here: RFP humanized mutant strains, DMSO median 0, no signal -100, concentration not given here
SMILES,GFP signal change (wild-type ribosome),OD600 change,RFP signal change
Cc1ccc(NS(=O)(=O)c2ccc(-c3coc(C)n3)cc2)c(C)c1,-8.02% (inactive),1.15%,7.38%
COC(=O)C1=C(C)N(Cc2ccc(C(F)(F)F)cc2)C(=NCc2ccc(C(F)(F)F)cc2)NC1c1cccc(Cl)c1 (stereo unspecified),-29.5% (active),-8.48%,10.4%
O=[N+]([O-])c1cc2ccccc2nc1-c1ccccc1,11.2% (inactive),-0.7%,-0.455%
COCC#Cc1ccc2c(c1)O[C@H](CN(C)Cc1ccc3c(c1)OCO3)[C@H](C)CN([C@H](C)CO)S2(=O)=O,-2.4% (inactive),-9.34%,-0.135%
COc1ccc2c3c([nH]c2c1)[C@H](CO)N(Cc1cccc(F)c1)CC31CCN(CC2CC2)CC1,4.42% (inactive),4.76%,-1.35%
COCCn1c(=O)[nH]c(=O)c2cc(C(=O)c3cc(OC)ccc3O)cnc21,-0.725% (inactive),-0.37%,12.8%
COc1cc(/C=C/C(=O)N2CCc3ccccc3C2)cc(OC)c1OC,-21.8% (active),-16.9%,0.83%
COCCCNC(=O)/C=C/c1ccc(OCc2c(F)cccc2Cl)cc1,-4.38% (inactive),-2.58%,-3.12%
Cc1cccc(NS(=O)(=O)c2ccc(C)c(C(=O)NCC(c3ccccc3)N(C)C)c2)c1 (stereo unspecified),4.21% (inactive),4.97%,2.06%
COc1ccc(C(=O)C2CCCN(Cc3cccn3-c3ccccn3)C2)c(C)c1 (stereo unspecified),-15.2% (inactive),-23%,0.721%
CN(C)C(=O)c1coc2nc3ccccc3nc12,12.4% (inactive),6.11%,-0.0205%
COc1ccc(-n2cc(CNC3CCOCC3)c(-c3cccc(F)c3)n2)cc1,-30.4% (active),-24.4%,-1.67%
O=C(Nc1ccccc1F)N[C@H]1CC[C@@H](CCNS(=O)(=O)c2ccc(F)cc2)O[C@@H]1CO,0.53% (inactive),-4.9%,0.665%
CC(=O)Nc1ccc2c(c1)CC(=O)N(C)C[C@H](C)[C@H](CN(C)S(C)(=O)=O)O2,0.68% (inactive),1.91%,0.168%
CCCNC(=O)C[C@@H]1C[C@H]2c3cc(NC(=O)Nc4ccccc4F)ccc3O[C@H]2[C@H](CO)O1,-3.87% (inactive),-12.4%,1.51%
COc1ccc(-c2cnc3c(c2)C(=O)N([C@H](C)CO)C[C@@H](C)[C@H](CN(C)C(=O)Cc2ccncc2)O3)cc1,-1.52% (inactive),2.2%,-0.471%
Cc1cc(SCc2c(F)cccc2Cl)nc(=O)[nH]1,-15.5% (inactive),0.505%,-0.535%
C[C@@H]1CCCCO[C@H](CN(C)C(=O)Nc2ccccc2)[C@H](C)CN([C@@H](C)CO)C(=O)c2cc(N(C)C)ccc2O1,-1.6% (inactive),2.72%,-1.91%
Cc1ccccc1NC(=O)c1cc(S(=O)(=O)Nc2cccc(C(=O)O)c2)ccc1Cl,9.89% (inactive),8.39%,-0.677%
COc1ccc2c3c(n(C)c2c1)[C@H](CO)N(CC1CCCCC1)CC31CCN(Cc2nccs2)CC1,5.15% (inactive),-34.3%,21.2%
Oc1c(Br)cc(/C=N/NC(=S)NCC2CCCO2)cc1Br (stereo unspecified),-32.6% (active),-2.28%,0.247%

SMILES,GFP signal change (wild-type ribosome),OD600 change,RFP signal change
COc1ccccc1-c1n[nH]nc1C1=CC(=O)CC(C)(C)C1,-4.29% (inactive),-12.1%,-0.515%
Cc1cc(C)c(C#N)c(Nc2cccc(Br)c2)n1,11.7% (inactive),6.25%,3.63%
Cn1cc(CCC(=O)NC2CC2)c2ccccc21,4.27% (inactive),10.1%,-0.645%
C[C@@H]1CCCCO[C@@H](CN(C)C(=O)Cc2ccccc2)[C@H](C)CN([C@H](C)CO)C(=O)c2cc(NC(=O)Cc3ccccc3)ccc2O1,-4.58% (inactive),-13.8%,-0.346%
C=CCn1c(-c2ccccc2OCC)n[nH]c1=S,3.63% (inactive),4.05%,2.66%
COc1ccc(NC(=O)N2CCC(Cc3ccccc3)CC2)cc1,-3.82% (inactive),-5.59%,-1.73%
CO[C@@H]1CN(C)C(=O)c2ccc(NC(=O)C3CC3)cc2OC[C@H](C)N(C(C)=O)C[C@H]1C,2.84% (inactive),2.36%,-2.71%
O=C(NCCc1c[nH]c2ccccc12)c1cccc(Br)c1,-23% (active),-17%,3.38%
O=C(c1ccccn1)N1CC(=O)N2[C@H](CO)[C@H](c3ccc(C#CCc4ccccc4)cc3)[C@H]2C1,1.93% (inactive),-4.41%,-3.49%
COc1ccc(-c2nc(N)ncc2-c2ccc(Cl)cc2)c(O)c1,-4.3% (inactive),-9.82%,0.567%
COc1ccccc1S(=O)(=O)N[C@@H]1C=C[C@H](CC(=O)N2CCN(C)CC2)O[C@@H]1CO,3.92% (inactive),11.8%,-3.5%
CN[C@H]1C[C@H]2c3[nH]c4c(-c5ccccc5)cccc4c3CCN2C(=O)[C@H]1[C@H](C)O,-35.6% (inactive),-70.1%,-2.51%
CCCSC1=C(C#N)C(c2ccccc2C)C(C(=O)OC)C(=O)N1 (stereo unspecified),-10.9% (inactive),-3.33%,-1.26%
CCc1c(N=O)c(-c2ccccc2)n(O)[n+]1[O-],-18.1% (active),0.75%,-2.88%
O=C(C[C@H]1CC[C@@H](NC(=O)Cc2ccccn2)[C@H](CO)O1)NCCc1ccccc1,-0.355% (inactive),-12%,-1.51%
CC1(C(=O)NS(=O)(=O)c2ccc3ccccc3c2)CCN1C(=O)C1(c2ccc(Cl)cc2)CCC1 (stereo unspecified),-33.2% (inactive),-59.6%,-12.6%
CC(=O)Nc1ccc(OC(=O)COc2ccc(Br)cc2)cc1,18.1% (inactive),16.8%,1.93%
O=C(COC(=O)c1ccc(Br)o1)NC12CC3CC(CC(C3)C1)C2,-10.7% (inactive),-7.12%,2.74%
CO[C@H]1CN(C)C(=O)c2ccc(NC(=O)CC(F)(F)F)cc2OC[C@@H](C)N(C(=O)c2ccccc2F)C[C@@H]1C,3.23% (inactive),1.55%,3.46%
CCOc1ccc(-c2cc(C(=O)N/N=C/c3ccc(O)cc3)c3ccccc3n2)cc1,12.1% (inactive),6.6%,2.19%
COc1ccc(S(=O)(=O)N[C@H]2CC[C@H](CCn3cc(C(C)C)nn3)O[C@@H]2CO)cc1,3.72% (inactive),10.4%,1.37%

SMILES,GFP signal change (wild-type ribosome),OD600 change,RFP signal change
O=C(Nc1ccc(Cl)c(Cl)c1)c1ccccc1NC(=O)C1CC=CCC1C(=O)O (stereo unspecified),-35.4% (inactive),-49.6%,-4.13%
COc1ccc2c3c(n(C)c2c1)[C@@H](CO)N(C(=O)c1cnccn1)CC31CCN(C(C)=O)CC1,4.42% (inactive),18.1%,-2.67%
O=C(/C=C/c1ccc2c(c1)OCCO2)c1ccc(O)cc1,-19.8% (active),-11.6%,6.75%
C[C@@H]1CN([C@@H](C)CO)S(=O)(=O)c2ccc(C#Cc3ccc(F)cc3)cc2O[C@@H]1CN(C)CC1CC1,3.12% (inactive),-6.33%,12.1%
COc1cccc(NC(=O)Nc2ccc3c(c2)OC[C@@H](C)NC[C@@H](C)[C@H](OC)CN(C)C3=O)c1,0.255% (inactive),0.1%,2.58%
N#CC1=C(N)Oc2cc(N)ccc2C1c1ccccc1 (stereo unspecified),5.33% (inactive),13.2%,8.27%
O=C1/C(=C/c2ccc(F)cc2)SC(=S)N1CCCC(=O)N1CCCCC1CCO (stereo unspecified),-19.1% (inactive),-28.5%,-4.34%
O=C1[C@H](Cc2ccc(C(F)(F)F)cc2)CCn2nncc2COC[C@@H]2CCCCN12,-1.75% (inactive),-2.21%,-0.899%
CC(C)(C)C(=O)OCc1nc(-c2ccc(O)c(O)c2)cs1,-25.8% (active),-12.7%,-1.12%
COc1ccc(NC(=O)Nc2ccc3c(c2)C(=O)N([C@H](C)CO)C[C@@H](C)[C@H](CN(C)CC2CCCCC2)OCCCC[C@@H](C)O3)cc1,2.06% (inactive),-1.06%,2.56%
O=C(Nc1nnc(SCc2c(Cl)cccc2Cl)s1)c1cccc([N+](=O)[O-])c1,1.43% (inactive),-3.04%,-1.26%
COc1cccc(S(=O)(=O)N2C[C@@H](O)COC[C@H]3O[C@@H](CC(=O)N4CCOCC4)CC[C@@H]32)c1,0.378% (inactive),-0.728%,-3.58%
CCc1noc(C)c1C(=O)Nc1nc(-c2ccccc2)cs1,-30.7% (active),-24.6%,-5.38%
COc1ccc(Br)cc1CN1CCN(C(=O)c2cccc(OC)c2OC)CC1,-28.2% (active),-11.8%,1.29%
O=C(Cc1ccc(Br)cc1)NCCc1ccccc1,-13.7% (inactive),6.7%,-2.35%
Cc1ccc(S(=O)(=O)N(C)C[C@@H]2Oc3ccc(NS(=O)(=O)c4cn(C)cn4)cc3C(=O)N([C@@H](C)CO)C[C@H]2C)cc1,0.239% (inactive),-1.14%,0.319%
Cc1ccc(C(=O)NC(=S)NCc2cccnc2)cc1,-23.8% (inactive),-23.8%,5.91%
Cc1cccc(N2C(=O)SC(N(CC(=O)O)c3cccc(C)c3)C2=O)c1 (stereo unspecified),2.86% (inactive),2.55%,2.75%
C[C@@H]1CN([C@H](C)CO)C(=O)c2cccc(NS(=O)(=O)c3ccc(F)cc3)c2O[C@@H]1CN(C)S(=O)(=O)c1ccc(Cl)cc1,-1.76% (inactive),-16.2%,-1.81%
COc1ccc(Cn2c(-c3ccc(Cl)cc3)c[n+]3ccccc23)cc1,-31.8% (active),-12.7%,10%

# Source: PubChem BioAssay AID720706 (Broad Institute, 2013)
